Bioassay records (PubChem)
PP1 counter: PP1-alpha phosphatase inhibitors, primary screen, counter-screen for PP5 inhibitor project, biochemical, fluorescence, OMFP substrate, single point; purified PP1alpha; inhibition, % at 6.7 µM; 320,000 compounds, 0.9% hits;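 active means inhibition above the mean inhibition of all tested compounds plus 3 SD, computed separately for each screening campaign, cut at about 15% in these data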
PME-1 inh: PME-1 inhibitors via competitive probe labeling, primary screen, biochemical, fluorescence polarization, FP-Rh probe, HTS. Protein phosphatase methylesterase 1 (Homo sapiens), Q9Y570. recombinant PME-1. inhibition, % at 5.9 µM. 320,000 compounds, 0.53% hits. AID 2130, 2009;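 active means inhibition above the campaign mean of all compounds plus 3 SD, cut at about 26% in these data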;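 further: competitive labeling of PME-1 active site by serine hydrolase directed probe; 0% = PME-1 with DMSO and 100% = wells lacking PME-1 enzyme; inhibitors block probe labeling so polarization falls and inhibition rises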
Target sequence (Q9Y570 whole entry, looked up): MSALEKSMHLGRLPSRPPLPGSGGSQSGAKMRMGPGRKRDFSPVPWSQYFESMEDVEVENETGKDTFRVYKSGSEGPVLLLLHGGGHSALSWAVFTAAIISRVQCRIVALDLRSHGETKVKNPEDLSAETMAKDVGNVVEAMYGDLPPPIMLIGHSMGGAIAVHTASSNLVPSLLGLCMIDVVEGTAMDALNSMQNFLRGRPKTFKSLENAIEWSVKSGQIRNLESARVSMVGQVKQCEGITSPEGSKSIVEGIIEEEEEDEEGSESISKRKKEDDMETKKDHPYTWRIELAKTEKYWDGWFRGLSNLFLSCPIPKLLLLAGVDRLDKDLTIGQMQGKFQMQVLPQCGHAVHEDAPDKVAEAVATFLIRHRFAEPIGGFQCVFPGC
Fam108B inh: mouse Fam108B serine hydrolase inhibitors, primary screen, counter-screen for RBBP9 inhibitor project, biochemical, fluorescence polarization; inhibition, % at 9.51 µM; recombinant Fam108B, FP-Rh probe fluorescence polarization; 300,000 compounds, 0.33% hits;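 active means inhibition above the screen mean inhibition plus 3 SD, computed separately per campaign, cut at about 18% in these data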;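 further: inhibitors lower polarization as less probe binds the enzyme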
PP5 primary: PP5 phosphatase inhibitors, primary screen, biochemical, fluorescence; purified PP5c, OMFP substrate fluorescence; inhibition, % at 6.7 µM; 320,000 compounds, 0.18% hits; AID 1987, 2009;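 active means inhibition above the campaign's mean inhibition across all tested compounds plus 3 SD, cut at about 9.5% in these data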;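 further: 0% = DMSO only and 100% = 100 µM cantharidin control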
LYPLA1 counter: LYPLA1 inhibitors, primary screen, counter-screen for PME1 inhibitor project, biochemical, fluorescence polarization, FP-Rh probe ABPP. inhibition, % at 5.9 µM. 320,000 compounds, 0.16% hits. recombinant LYPLA1;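 active means inhibition above the mean of all tested compounds plus 3 SD, set per campaign, cut at about 14% in these data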;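 further: inhibitors block serine hydrolase probe labeling of LYPLA1 so polarization falls; 0% = enzyme with DMSO and 100% = wells lacking LYPLA1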
LYPLA2 counter: LYPLA2 inhibitors, primary screen, counter-screen for PME1 inhibitor project, biochemical, fluorescence polarization, FP-Rh probe ABPP; inhibition, % at 5.9 µM; AID 2177, 2009; recombinant LYPLA2; 320,000 compounds, 0.38% hits;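 active means inhibition above the screen-wide mean plus 3 SD, limit set per campaign, cut at about 26% in these data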;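 further: 0% = LYPLA2 with DMSO and 100% = wells lacking LYPLA2 enzyme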
Target sequence (O95372 whole entry, looked up): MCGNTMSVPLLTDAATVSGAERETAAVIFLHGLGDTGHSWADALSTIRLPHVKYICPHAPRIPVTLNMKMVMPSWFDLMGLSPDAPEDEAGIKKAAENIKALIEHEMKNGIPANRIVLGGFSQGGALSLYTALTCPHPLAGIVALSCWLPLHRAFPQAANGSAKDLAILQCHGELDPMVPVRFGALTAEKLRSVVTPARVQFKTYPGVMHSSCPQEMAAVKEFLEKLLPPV
PP1 confirm: PP1 phosphatase inhibitors, confirmation, biochemical, fluorescence, OMFP substrate, triplicate; 1,900 compounds, 52% hits; shares compounds with PP1 counter; AID 2358, 2010; purified PP1alpha; inhibition, % at 6.7 µM;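 active means mean PP1 inhibition above a set limit taken from the earlier primary screen, cut at about 15% in these data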
PP5 inh counter: PP5 phosphatase inhibition by PP1 hits, confirmation, counter-screen for PP1 inhibitor project, biochemical, fluorescence, triplicate; purified PP5c, OMFP fluorescence; inhibition, % at 6.7 µM; 1,900 compounds, 4% hits; shares compounds with PP1 counter;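 active means mean PP5 inhibition over triplicate wells above about 9.5% taken from the earlier PP1 screen, limit read from the data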
The depositor's hits bear a star; / = no result given. Compounds with a hit are over-represented: about 1.8% of the library has one in this group of screens.

SMILES	PP1 counter	PME-1 inh	Fam108B inh	PP5 primary	LYPLA1 counter	LYPLA2 counter	PP1 confirm	PP5 inh counter
CC(C)CC(=O)NNC(=S)Nc1ccc(S(N)(=O)=O)cc1	5	-6	2	4	-1	-1	/	/
COc1cnc(-c2ccccn2)nc1Sc1cccc(Cl)c1	33*	-6	-1	8	-3	3	50*	-1
Cc1c(NC(=O)c2ccc([N+](=O)[O-])o2)cccc1-c1nc2ncccc2o1	-4	-2	0	1	-5	-12	/	/
CCCCCCSc1cc(-c2nc3cc(C)ccn3c2NC2CCCCC2)ccc1OC	22*	-2	4	2	-2	6	11	-3
CCN(CC)C(=O)COCc1cc(-c2ccc3c(c2)OCO3)on1	0	-6	-2	2	-1	-3	/	/
COc1ccc(-c2csc(NC(=O)c3ccccc3NS(=O)(=O)c3ccc(F)c(F)c3)n2)cc1	27*	31*	18	12*	4	12	24*	7
COC(=O)C1Cc2ccccc2CN1S(=O)(=O)c1ccc(F)cc1 (stereo unspecified)	-2	-4	-1	-2	2	5	/	/
O=[N+]([O-])c1cccc(-n2cc3ccc([N+](=O)[O-])cc3n2)c1	9	0	/	1	0	-1	/	/
N#C/C(=C/c1cn(-c2ccccc2)nc1-c1cccc(OCc2ccccc2)c1)C(=O)NCCCn1ccnc1	21*	-17	-22	1	-24	-31	13	1
CC1(C)CCN2CCC(C)(C)c3c(O)ccc1c32	18*	2	-2	0	2	3	-1	7
COc1ccc(/C=C/C(=O)NC(=S)NNC(=O)c2cnccn2)cc1	5	3	-4	0	1	1	/	/
COc1cccc(CN(C)C(=O)c2ccccc2SCC(=O)N2CCCC2)c1	2	0	1	0	0	2	/	/
CCOc1ccc(NC(=O)c2ccc(NC(=O)c3ccc(CN4CCOCC4)cc3)cc2)cc1	22*	-2	-10	4	-4	-1	41*	-6
CCN(CC)c1ccc(/C=C(\C#N)C(=O)NCc2ccccc2)cc1	-1	10	2	3	-1	6	/	/
CC/C(=N\Nc1ccnc2cc(Cl)ccc12)c1ccc(O)cc1	6	25	8	3	-2	2	/	/
CCN(CC)S(=O)(=O)c1ccc(N/N=C/c2ccccc2OCC(=O)O)c([N+](=O)[O-])c1	2	23	5	3	2	6	/	/
O=C(Nc1cccc([N+](=O)[O-])c1)c1cc2ccccc2cc1O	23*	-2	5	1	-8	-12	19*	-1
O=C(CSc1ccc2nnc(-c3ccc(F)cc3)n2n1)N1CCCc2ccccc21	4	3	-8	2	-4	-2	/	/
CN(CC(=O)Nc1ccc(F)c(F)c1F)C(=O)c1ccc(-n2cncn2)c([N+](=O)[O-])c1	1	-2	1	-1	-3	6	/	/
COc1c(N2CCN(C(=S)NCc3ccccc3)C(C)C2)c(F)cc2c(=O)c(C(=O)O)cn(C3CC3)c12 (stereo unspecified)	43*	-4	3	3	0	5	33*	-4
CC(C)(C)C(=O)N1N=C(c2ccc(NS(C)(=O)=O)cc2)CC1c1cccs1 (stereo unspecified)	23*	-1	2	8	-5	5	-1	-2
CCOC(=O)N1CCN(S(=O)(=O)c2ccc(C(=O)NNc3nc4cc(C)cc(C)c4s3)cc2)CC1	19*	4	7	6	6	9	26*	1
CCCCC(CC)C(=O)Nc1cc(C(=O)NCc2ccc(C)cc2)ccc1N1CCC2(CC1)CC(c1ccccc1)=NO2 (stereo unspecified)	19*	-12	-5	-2	-5	-9	13	0
CCCCN(CC)S(=O)(=O)c1ccc(C(=O)Nc2nnc(CSC)o2)cc1	29*	-3	-2	2	-1	9	20*	-1
O=C(c1ccccc1)N1CCC(c2nc3c(nnn3Cc3ccccc3Cl)c(=O)[nH]2)CC1	1	21	6	3	-3	2	/	/
SMILES	PP1 counter	PME-1 inh	Fam108B inh	PP5 primary	LYPLA1 counter	LYPLA2 counter	PP1 confirm	PP5 inh counter
CN(C)S(=O)(=O)c1ccc(Cl)c(NC(=O)CN2C(=O)NC3(CCc4ccccc43)C2=O)c1 (stereo unspecified)	0	5	/	3	0	2	/	/
CCOc1ncccc1C(=O)OCC(=O)Nc1ccc(-c2nc3ccc(C)cc3s2)cc1	19*	-5	-8	0	-3	-10	29*	0
O=[N+]([O-])c1cccc(-c2csc(Nc3ccccc3)n2)c1	0	23	7	2	-2	2	/	/
CCNC(=S)NNC(=O)c1ccccn1	-2	-3	3	2	1	-7	/	/
O=C(Nc1nnc(-c2ccco2)o1)c1ccc(Cl)s1	18*	6	-1	-2	-3	-2	3	-2
Cc1ccc(Oc2nc(CN3CCOCC3)nc3sc4c(c23)CCC(C)C4)cc1 (stereo unspecified)	-5	-8	-3	-7	-2	2	/	/
COc1ccccc1NC(=O)COC(=O)COc1cccc2c1OC(C)(C)C2	1	2	-1	1	0	2	/	/
Cc1ccccc1CC(=O)Nc1cccnc1	0	4	-3	2	-4	3	/	/
O=C(O)CCC(=O)N1CCc2cc(S(=O)(=O)N(CCc3ccccc3)Cc3ccccc3)ccc21	20*	-2	1	4	-6	-6	15*	-4
NC(=O)[C@@H]1CC2(CC(c3cccc(NC(=O)COc4ccc(Cl)cc4)c3)=NO2)CN1C(=O)COc1ccc(Cl)cc1 (stereo partly specified)	12	-37	-26	4	-36	-57	/	/
Cc1oc(-c2ccc(Cl)cc2)nc1CS(=O)CC(=O)NCc1ccccn1 (stereo unspecified)	1	6	-2	-1	0	1	/	/
C#CCOCCOCCOCCNc1nc(N2CCN(C(=O)CCCCCCCCCCNC(=O)[C@@H](CCSC)n3cc(CCO)nn3)CC2)nc(N2CCN(C(=O)CCCCCCCCCCNC(=O)[C@H](CCSC)n3cc(CCO)nn3)CC2)n1	23*	-33	-19	3	-12	-24	4	2
C=CCn1c(SCC(=O)Nc2sccc2C#N)nc2sc(C)c(C)c2c1=O	27*	-14	-8	0	-3	-7	31*	-1
